The subject of the test is HL-1. In words: protection of cardiomyocytes from stress damage, SAR follow-up, cell-based, panel, H9c2 and HL-1, ATP luminescence, set 2 (AID 651871).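 Also: cells exposed to stressor for 2 h before ATP readout; reference of the scale not given here.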 The conditions noted are these: H9c2/HL-1 cardiomyocytes, 2-deoxyglucose stress, with 2-deoxyglucose, run 5, at 19.8 µM (top of the series).

In turn, `COc1ccc2c(c1OC)C(=O)N1c3ccccc3C(=O)N(Cc3cccc(Cl)c3Cl)C21` (stereo unspecified) displayed an activity (protection/inhibition) of 51.6%.

For the origin of these results see PubChem BioAssay AID651871 (Sanford-Burnham Center for Chemical Genomics, 2012).
